Assay results as given in the supplement of paper PMC4022240.
± gives the standard deviation.

Tests used:
Assay in all cases: peptide microarray binding signal (635 nm), min-max normalized on array (fraction of array maximum); higher = stronger binding
Conditions in all cases: peptide region: H3 5-17
[1] = biological target: T1, HaloTag-ATRX ADD domain (163-292)
T1 chain: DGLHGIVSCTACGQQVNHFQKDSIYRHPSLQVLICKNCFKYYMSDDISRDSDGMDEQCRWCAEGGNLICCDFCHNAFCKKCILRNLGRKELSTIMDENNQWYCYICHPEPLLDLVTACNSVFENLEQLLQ
Method in brief: (§1)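 Two probe formats were used for 1 h at 4°C: biotin-labelled HaloTag reader fusions (10 nM to 1 μM) with streptavidin-Alexa Fluor 647, and rabbit histone antibodies (1:10,000 to 1:2,000) with anti-rabbit Alexa 647. Both were applied to nitrocellulose arrays of histone 13-mer peptide–cellulose conjugates printed in triplicate with a Cy3 tracer and blocked overnight at 4°C. Signal was read at 635 nm and misprints at 532 nm on an Axon GenePix 4000B. Binding signal is expressed as the triplicate-spot mean intensity, min-max scaled for each library.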

[2] = biological target: HaloTag-ING2 PHD (mouse Ing2 200-280)
Method in brief: as §1

[3] = biological target: anti-H3K4me3 antibody ab8580
Method in brief: as §1

[4] = biological target: anti-H3K9me3 antibody ab8898
Method in brief: as §1

[5] = peptide modifications: H3K9ac H3S10ph, binder concentration: 1:2,000 dilution
[6] = peptide modifications: H3K9ac H3S10ph, binder concentration: 1:10,000 dilution
[7] = peptide modifications: H3K9ac H3K14me3, binder concentration: 1:2,000 dilution
[8] = peptide modifications: H3K9ac H3K14me3, binder concentration: 1:10,000 dilution
[9] = peptide modifications: H3K9me3 H3K14ac, binder concentration: 1:2,000 dilution
[10] = peptide modifications: H3K9me3 H3K14ac, binder concentration: 1:10,000 dilution
[11] = peptide modifications: H3K9ac, binder concentration: 1:2,000 dilution
[12] = peptide modifications: H3K9ac, binder concentration: 1:10,000 dilution
[13] = peptide modifications: H3K9me3, binder concentration: 1:2,000 dilution
[14] = peptide modifications: H3K9me3, binder concentration: 1:10,000 dilution
[15] = peptide modifications: H3K9me2 H3K14me1, binder concentration: 1:2,000 dilution
[16] = peptide modifications: H3K9me2 H3K14me1, binder concentration: 1:10,000 dilution
[17] = peptide modifications: H3K9me2 H3K14me3, binder concentration: 1:2,000 dilution
[18] = peptide modifications: H3K9me2 H3K14me3, binder concentration: 1:10,000 dilution
[19] = peptide modifications: H3K9ac H3T11ph, binder concentration: 1:2,000 dilution
[20] = peptide modifications: H3K9ac H3T11ph, binder concentration: 1:10,000 dilution
[21] = peptide modifications: H3K9me1, binder concentration: 1:2,000 dilution
[22] = peptide modifications: H3K9me1, binder concentration: 1:10,000 dilution
[23] = peptide modifications: H3K9me1 H3T11ph, binder concentration: 1:2,000 dilution
[24] = peptide modifications: H3K9me1 H3T11ph, binder concentration: 1:10,000 dilution

QTARKSTGGKAPR [H3 5-17 Q T A R Kac Sph T G G K A P R]
peptide microarray binding signal ([1]; peptide modifications: H3K9ac H3S10ph, binder concentration: 50 nM): 0.00592 ± 8.9e-05 | peptide microarray binding signal ([1]; peptide modifications: H3K9ac H3S10ph, binder concentration: 500 nM): 0.0176 ± 0.0016 | peptide microarray binding signal ([2]; peptide modifications: H3K9ac H3S10ph, binder concentration: 10 nM): 0.00507 ± 0.00017 | peptide microarray binding signal ([2]; peptide modifications: H3K9ac H3S10ph, binder concentration: 100 nM): 0.0274 ± 0.0063 | peptide microarray binding signal [3, 5]: 0.0005474 ± 5.3e-06 | peptide microarray binding signal [3, 6]: 0.000514 ± 1.5e-05 | peptide microarray binding signal [4, 5]: 0.00667 ± 0.00058 | peptide microarray binding signal [4, 6]: 0.00265 ± 0.00012

QTARKSTGGKAPR [H3 5-17 Q T A R Kac S T G G Kme3 A P R]
peptide microarray binding signal ([1]; peptide modifications: H3K9ac H3K14me3, binder concentration: 50 nM): 0.00755 ± 0.00045 | peptide microarray binding signal ([1]; peptide modifications: H3K9ac H3K14me3, binder concentration: 500 nM): 0.0117 ± 0.00052 | peptide microarray binding signal ([2]; peptide modifications: H3K9ac H3K14me3, binder concentration: 10 nM): 0.00758 ± 0.00031 | peptide microarray binding signal ([2]; peptide modifications: H3K9ac H3K14me3, binder concentration: 100 nM): 0.00957 ± 0.00088 | peptide microarray binding signal [3, 7]: 0.0161 ± 0.0026 | peptide microarray binding signal [3, 8]: 0.0127 ± 0.0015 | peptide microarray binding signal [4, 7]: 0.0416 ± 0.0084 | peptide microarray binding signal [4, 8]: 0.0649 ± 0.082

QTARKSTGGKAPR [H3 5-17 Q T A R Kme3 S T G G Kac A P R]
peptide microarray binding signal ([1]; peptide modifications: H3K9me3 H3K14ac, binder concentration: 50 nM): 0.005862 ± 5.4e-05 | peptide microarray binding signal ([1]; peptide modifications: H3K9me3 H3K14ac, binder concentration: 500 nM): 0.0246 ± 0.0026 | peptide microarray binding signal ([2]; peptide modifications: H3K9me3 H3K14ac, binder concentration: 10 nM): 0.0279 ± 0.0021 | peptide microarray binding signal ([2]; peptide modifications: H3K9me3 H3K14ac, binder concentration: 100 nM): 0.0183 ± 0.013 | peptide microarray binding signal [3, 9]: 0.0646 ± 0.051 | peptide microarray binding signal [3, 10]: 0.089 ± 0.042 | peptide microarray binding signal [4, 9]: 0.781 ± 0.051 | peptide microarray binding signal [4, 10]: 0.939 ± 0.11

QTARKSTGGKAPR [H3 5-17 Q T A R Kac S T G G K A P R]
peptide microarray binding signal ([1]; peptide modifications: H3K9ac, binder concentration: 50 nM): 0.00263 ± 0.00033 | peptide microarray binding signal ([1]; peptide modifications: H3K9ac, binder concentration: 500 nM): 0.00271 ± 0.00021 | peptide microarray binding signal ([2]; peptide modifications: H3K9ac, binder concentration: 10 nM): 0.00352 ± 5e-05 | peptide microarray binding signal ([2]; peptide modifications: H3K9ac, binder concentration: 100 nM): 0.002055 ± 2e-05 | peptide microarray binding signal [3, 11]: 0.00123 ± 0.0001 | peptide microarray binding signal [3, 12]: 0.00245 ± 0.00036 | peptide microarray binding signal [4, 11]: 0.0011 ± 6.7e-05 | peptide microarray binding signal [4, 12]: 0.00167 ± 7.4e-05

QTARKSTGGKAPR [H3 5-17 Q T A R Kme3 S T G G K A P R]
peptide microarray binding signal ([1]; peptide modifications: H3K9me3, binder concentration: 50 nM): 0.00411 ± 0.00036 | peptide microarray binding signal ([1]; peptide modifications: H3K9me3, binder concentration: 500 nM): 0.00362 ± 0.00095 | peptide microarray binding signal ([2]; peptide modifications: H3K9me3, binder concentration: 10 nM): 0.00448 ± 6.1e-05 | peptide microarray binding signal ([2]; peptide modifications: H3K9me3, binder concentration: 100 nM): 0.002126 ± 2.1e-05 | peptide microarray binding signal [3, 13]: 0.00266 ± 0.00033 | peptide microarray binding signal [3, 14]: 0.00519 ± 0.00032 | peptide microarray binding signal [4, 13]: 0.00814 ± 0.0004 | peptide microarray binding signal [4, 14]: 0.0129 ± 0.0011

QTARKSTGGKAPR [H3 5-17 Q T A R Kme2 S T G G Kme A P R]
peptide microarray binding signal ([1]; peptide modifications: H3K9me2 H3K14me1, binder concentration: 50 nM): 0.00589 ± 7.1e-05 | peptide microarray binding signal ([1]; peptide modifications: H3K9me2 H3K14me1, binder concentration: 500 nM): 0.015 ± 0.0013 | peptide microarray binding signal ([2]; peptide modifications: H3K9me2 H3K14me1, binder concentration: 10 nM): 0.00812 ± 0.00048 | peptide microarray binding signal ([2]; peptide modifications: H3K9me2 H3K14me1, binder concentration: 100 nM): 0.0359 ± 0.0037 | peptide microarray binding signal [3, 15]: 0.00455 ± 0.00086 | peptide microarray binding signal [3, 16]: 0.00365 ± 0.00015 | peptide microarray binding signal [4, 15]: 0.217 ± 0.078 | peptide microarray binding signal [4, 16]: 0.0891 ± 0.021

QTARKSTGGKAPR [H3 5-17 Q T A R Kme2 S T G G Kme3 A P R]
peptide microarray binding signal ([1]; peptide modifications: H3K9me2 H3K14me3, binder concentration: 50 nM): 0.00301 ± 0.00046 | peptide microarray binding signal ([1]; peptide modifications: H3K9me2 H3K14me3, binder concentration: 500 nM): 0.002 ± 0.00021 | peptide microarray binding signal ([2]; peptide modifications: H3K9me2 H3K14me3, binder concentration: 10 nM): 0.00143 ± 1.7e-05 | peptide microarray binding signal ([2]; peptide modifications: H3K9me2 H3K14me3, binder concentration: 100 nM): 0.00106 ± 3e-05 | peptide microarray binding signal [3, 17]: 0.00126 ± 0.00029 | peptide microarray binding signal [3, 18]: 0.00405 ± 0.0015 | peptide microarray binding signal [4, 17]: 0.00464 ± 0.0015 | peptide microarray binding signal [4, 18]: 0.00646 ± 0.0028

QTARKSTGGKAPR [H3 5-17 Q T A R Kac S Tph G G K A P R]
peptide microarray binding signal ([1]; peptide modifications: H3K9ac H3T11ph, binder concentration: 50 nM): 0.00266 ± 6.1e-05 | peptide microarray binding signal ([1]; peptide modifications: H3K9ac H3T11ph, binder concentration: 500 nM): 0.0107 ± 0.00079 | peptide microarray binding signal ([2]; peptide modifications: H3K9ac H3T11ph, binder concentration: 10 nM): 0.00531 ± 0.00025 | peptide microarray binding signal ([2]; peptide modifications: H3K9ac H3T11ph, binder concentration: 100 nM): 0.0213 ± 0.0014 | peptide microarray binding signal [3, 19]: 0.000755 ± 2.5e-05 | peptide microarray binding signal [3, 20]: 0.000171 ± 1.9e-06 | peptide microarray binding signal [4, 19]: 0.00547 ± 0.00037 | peptide microarray binding signal [4, 20]: 0.00271 ± 0.00015

QTARKSTGGKAPR [H3 5-17 Q T A R Kme S T G G K A P R]
peptide microarray binding signal ([1]; peptide modifications: H3K9me1, binder concentration: 50 nM): 0.00445 ± 0.00012 | peptide microarray binding signal ([1]; peptide modifications: H3K9me1, binder concentration: 500 nM): 0.00171 ± 7.9e-05 | peptide microarray binding signal ([2]; peptide modifications: H3K9me1, binder concentration: 10 nM): 0.00448 ± 0.00018 | peptide microarray binding signal ([2]; peptide modifications: H3K9me1, binder concentration: 100 nM): 0.002055 ± 2e-05 | peptide microarray binding signal [3, 21]: 0.000642 ± 1.6e-05 | peptide microarray binding signal [3, 22]: 0.0139 ± 0.012 | peptide microarray binding signal [4, 21]: 0.0007551 ± 6.5e-06 | peptide microarray binding signal [4, 22]: 0.00121 ± 2.4e-05

QTARKSTGGKAPR [H3 5-17 Q T A R Kme S Tph G G K A P R]
peptide microarray binding signal ([1]; peptide modifications: H3K9me1 H3T11ph, binder concentration: 50 nM): 0.00179 ± 4.4e-05 | peptide microarray binding signal ([1]; peptide modifications: H3K9me1 H3T11ph, binder concentration: 500 nM): 0.003 ± 0.00011 | peptide microarray binding signal ([2]; peptide modifications: H3K9me1 H3T11ph, binder concentration: 10 nM): 0.002208 ± 2.2e-05 | peptide microarray binding signal ([2]; peptide modifications: H3K9me1 H3T11ph, binder concentration: 100 nM): 0.00524 ± 0.00071 | peptide microarray binding signal [3, 23]: 0.000396 ± 4.2e-05 | peptide microarray binding signal [3, 24]: 0.000285 ± 3.1e-06 | peptide microarray binding signal [4, 23]: 0.00856 ± 0.0022 | peptide microarray binding signal [4, 24]: 0.00208 ± 5.1e-05
